Source: the supplement of paper PMC13172266
Structures can show the parent of a compound that is named as a salt.

How the values were obtained:
Assay in all cases: cell proliferation relative to vehicle (% of vehicle); higher = less growth inhibition
Settings in all cases: 72 h
[1] = tested on: U2932 TK216-resistant clone 2
Method in brief: (§1)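 A targeted inhibitor library of 348 compounds was tested on the ABC-DLBCL line U2932, both parental and two clones made resistant to an ETS-targeting agent by repeated exposure over almost a year. Cells were grown at 37°C and 5% CO2 in medium with 10% FBS, then treated at 500 nM or 50 nM for 72 h. MTT was added for 4 h, stopped with 25% SDS, and absorbance was read on a Cytation 3. Proliferation is reported as percent of proliferating cells relative to vehicle (DMSO).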

[2] = tested on: U2932 TK216-resistant clone 3
Method in brief: as §1

U2932 parental = tested on: U2932 parental
Method in brief: as §1

Row | SMILES | cell proliferation ([1]; 50 nM) | cell proliferation ([1]; 500 nM) | cell proliferation ([2]; 50 nM) | cell proliferation ([2]; 500 nM) | cell proliferation (U2932 parental; 50 nM) | cell proliferation (U2932 parental; 500 nM)
1 | CC(C)NCCCn1c(Sc2cc3c(cc2I)OCO3)nc2c(N)ncnc21 | 113 | 6.42 | 105 | 31.6 | 112 | 6.73
2 | O=c1oc2c(O)c(O)cc3c(=O)oc4c(O)c(O)cc1c4c23 [Ellagic acid] | 99 | 110 | 106 | 107 | 101 | 100
3 | Nc1ccn([C@@H]2O[C@H](CO)[C@@H](O)C2(F)F)c(=O)n1 [Gemcitabine] | 15.3 | 14.9 | 20.1 | 19.1 | 12.5 | 14.6
4 | O=C(O)c1ccc(-c2c[nH]c3ncc(-c4ccccc4)cc23)cc1C1CCCC1 | 107 | 100 | 97.4 | 105 | 105 | 107
5 | CC/C(=C(\c1ccccc1)c1ccc(OCCN(C)C)cc1)c1ccccc1 [Tamoxifen Citrate] | 98.9 | 89.7 | 89 | 86.3 | 82.1 | 79.1
6 | Cc1cc(Nc2cc(N3CCN(C)CC3)nc(Sc3ccc(NC(=O)C4CC4)cc3)n2)n[nH]1 [VX-680 (Tozasertib, MK-0457)] | 91.1 | 79.9 | 72.2 | 69 | 64.5 | 57.8
7 | Cc1ccc(C(=O)N(CCCN)[C@@H](c2nc3cc(Cl)ccc3c(=O)n2Cc2ccccc2)C(C)C)cc1 | 13 | 10.8 | 7.24 | 5.07 | 9.61 | 10.2
8 | COc1cccc(-c2cc(F)ccc2C2Cc3nc(N)nc(C)c3C(=O)N2)n1 (centres undefined) | 6.3 | 4.81 | 22.6 | 18.7 | 7.13 | 6.37
9 | N#Cc1c(Oc2ccc(F)c(NC(=O)Cc3cccc(C(F)(F)F)c3)c2)ccc2nc(NC(=O)C3CC3)sc12 | 104 | 92.8 | 107 | 103 | 95.9 | 98.6
10 | Cc1ccc(Nc2nccc(N(C)c3ccc4c(C)n(C)nc4c3)n2)cc1S(N)(=O)=O [Pazopanib HCl] | 110 | 102 | 101 | 99.6 | 95.2 | 105
11 | CCCS(=O)(=O)Nc1ccc(F)c(C(=O)c2c[nH]c3ncc(-c4ccc(Cl)cc4)cc23)c1F [Vemurafenib (PLX4032, RG7204)] | 106 | 110 | 101 | 108 | 101 | 100
12 | O=c1[nH]c(=O)n([C@H]2C[C@H](O)[C@@H](CO)O2)cc1F [Floxuridine] | 60.3 | 37.4 | 95.2 | 72.5 | 73.1 | 34.2
13 | COc1ccc(-c2ccc3c(N4CCOC[C@@H]4C)nc(N4CCOC[C@@H]4C)nc3n2)cc1CO | 72.7 | 34.8 | 75.1 | 40.2 | 63.8 | 35.1
14 | O=C(Nc1cc(C(F)(F)F)cc(C(F)(F)F)c1)c1cc(Cl)ccc1O | 103 | 104 | 109 | 102 | 102 | 101
15 | CCc1ccc(/C=C2/SC(=S)NC2=O)cc1 | 105 | 103 | 102 | 99.4 | 94.2 | 104
16 | CC(C)CCN1c2nc(Nc3cc(F)c(O)c(F)c3)ncc2N(C)C(=O)C1C (centres undefined) | 114 | 99.9 | 106 | 91.3 | 105 | 97.3
17 | CC[C@@H]1C(=O)N(C)c2cnc(Nc3ccc(C(=O)NC4CCN(C)CC4)cc3OC)nc2N1C1CCCC1 | 13.1 | 21 | 16.2 | 23.3 | 14.8 | 20.4
18 | O=C(O)CCNc1cc(N2CCc3ccccc3CC2)nc(-c2ccccn2)n1 | 103 | 100 | 105 | 102 | 99.3 | 99.8
19 | CNC(=O)c1cc(Oc2ccc(NC(=O)Nc3ccc(Cl)c(C(F)(F)F)c3)cc2)ccn1 [Sorafenib] | 114 | 107 | 105 | 122 | 101 | 112
20 | COc1cc(Nc2c(C#N)cnc3cc(OCCCN4CCN(C)CC4)c(OC)cc23)c(Cl)cc1Cl [Bosutinib (SKI-606)] | 106 | 73.1 | 103 | 63.3 | 98.5 | 83.4
21 | CN1CCC(Nc2nc(Nc3ccc(Oc4ccccc4)cc3)c3c(=O)[nH]cc(Br)c3n2)CC1 | 100 | 83.1 | 99.4 | 83.4 | 89.6 | 85.5
22 | COc1cc2nccc(Oc3ccc(NC(=O)C4(C(=O)Nc5ccc(F)cc5)CC4)cc3)c2cc1OC [Cabozantinib malate (XL184)] | 109 | 109 | 102 | 95.7 | 109 | 103
23 | COc1cc(-c2cc(-c3ccc(N4CCNCC4)cc3)cnc2C)cc(OC)c1OC | 99.7 | 88.1 | 107 | 88.5 | 104 | 96.6
24 | CNC(=O)c1cc(Oc2ccc(NC(=O)Nc3ccc(Cl)c(C(F)(F)F)c3)c(F)c2)ccn1 [Regorafenib (BAY 73-4506)] | 103 | 116 | 105 | 107 | 105 | 105
25 | NCC(=O)Nc1ccc(-n2nc(C(F)(F)F)cc2-c2ccc3c(ccc4ccccc43)c2)cc1 | 99.6 | 84.6 | 95.3 | 72.8 | 96.2 | 82.4

Row | SMILES | cell proliferation ([1]; 50 nM) | cell proliferation ([1]; 500 nM) | cell proliferation ([2]; 50 nM) | cell proliferation ([2]; 500 nM) | cell proliferation (U2932 parental; 50 nM) | cell proliferation (U2932 parental; 500 nM)
26 | CN(C)Cc1c(C(=O)NCCOc2ccc(C(=O)NO)cc2)oc2ccccc12 | 99.6 | 40.3 | 91.6 | 47.6 | 81.5 | 32.6
27 | CCOc1cc(C(=O)N2CCC(N3CCN(C)CC3)CC2)ccc1Nc1ncc2c(n1)N(C1CCCC1)c1ccccc1C(=O)N2C | 95 | 74.3 | 95.4 | 65.4 | 94.8 | 75.5
28 | Nc1nc(F)nc2c1ncn2[C@@H]1O[C@H](COP(=O)(O)O)[C@@H](O)[C@@H]1O [Fludarabine Phosphate] | 98.2 | 110 | 103 | 104 | 102 | 93.7
29 | NC(=O)c1ccc(N(C(N)=O)c2c(F)cccc2F)nc1-c1ccc(F)cc1F | 106 | 100 | 108 | 99.3 | 99.3 | 98.7
30 | COc1nc(C)cnc1NS(=O)(=O)c1cccnc1-c1ccc(-c2nnco2)cc1 [Zibotentan (ZD4054)] | 95.1 | 104 | 106 | 102 | 97.2 | 95.2
31 | COc1cc(Nc2ncc3c(n2)-c2ccc(Cl)cc2C(c2c(F)cccc2OC)=NC3)ccc1C(=O)O [Alisertib (MLN8237)] | 73.6 | 79.3 | 61.8 | 72.8 | 52.2 | 53.2
32 | C[C@@H](Oc1cc(-c2cnn(C3CCNCC3)c2)cnc1N)c1c(Cl)ccc(F)c1Cl | 97.6 | 74.4 | 86.4 | 61.9 | 89.9 | 56.5
33 | COc1cc2ncnc(Nc3ccc(O)c(Br)c3)c2cc1OC | 106 | 111 | 96.2 | 105 | 98.3 | 101
34 | C=CCNC1=C2C[C@@H](C)C[C@H](OC)[C@H](O)[C@@H](C)/C=C(\C)[C@H](OC(N)=O)[C@@H](OC)/C=C\C=C(/C)C(=O)NC(=CC1=O)C2=O [17-AAG (Tanespimycin)] | 103 | 115 | 105 | 114 | 96.7 | 107
35 | Cc1ccc([C@@H]2O[C@H](CO)[C@@H](O)[C@H](O)[C@H]2O)cc1Cc1ccc(-c2ccc(F)cc2)s1 [Canagliflozin] | 93.3 | 102 | 104 | 104 | 91.9 | 87.9
36 | C[C@@H]1CC(=O)c2c(ccc3c2C(=O)c2cccc(O)c2C3=O)C1 | 102 | 98.5 | 104 | 92.5 | 87.5 | 97
37 | CN1CCN(Cc2ccc(-c3cnc4[nH]cc(-c5ccc6[nH]ccc6c5)c4c3)cc2)CC1 | 96.6 | 91.2 | 97.2 | 85.4 | 92.5 | 101
38 | Cc1ccc(S(=O)(=O)/C=C/C#N)cc1 | 107 | 113 | 109 | 104 | 102 | 102
39 | COC1=CC(c2cc3ccccc3[nH]2)=N/C1=C\c1[nH]c(C)cc1C [Obatoclax Mesylate (GX15-070)] | 94.8 | 1.6 | 102 | 8.59 | 75.2 | 2.95
40 | COc1ccccc1OCC(O)CN1CCN(CC(=O)Nc2c(C)cccc2C)CC1 (centres undefined) [Ranolazine] | 97.6 | 91.3 | 95 | 101 | 106 | 99.1
41 | O=C(c1ccc(/C=C/c2n[nH]c3ccccc23)cc1)N1CCNCC1 | 109 | 91 | 104 | 82.4 | 95 | 72.2
42 | c1cc(-c2cnn3cc(-c4ccc(OCCN5CCCCC5)cc4)cnc23)ccn1 [Dorsomorphin 2HCl] | 113 | 98 | 119 | 108 | 110 | 98.3
43 | Nc1ccccc1NC(=O)c1ccc(CNC(=O)OCc2cccnc2)cc1 [Entinostat (MS-275)] | 104 | 74.8 | 88.2 | 66.7 | 93.2 | 66.2
44 | COc1cc(Nc2ncc(F)c(Nc3ccc4c(n3)NC(=O)C(C)(C)O4)n2)cc(OC)c1OC | 108 | 97.1 | 103 | 103 | 87.9 | 82.1
45 | CC(C)(C)c1cc(NC(=O)Nc2ccc(-c3cn4c(n3)sc3cc(OCCN5CCOCC5)ccc34)cc2)no1 [Quizartinib (AC220)] | 95.7 | 97.3 | 95 | 90.2 | 101 | 102
46 | Nc1ccc(C(=O)Nc2cccc(-c3nc(N4CCOCC4)c4oc5ncccc5c4n3)c2)cn1 | 98.7 | 104 | 102 | 104 | 102 | 103
47 | O=NN(CCCl)C(=O)NC1CCCCC1 [Lomustine] | 112 | 103 | 111 | 105 | 101 | 114
48 | Cc1cc(N2CCOCC2)cc2[nH]c(-c3c(NC[C@@H](O)c4cccc(Cl)c4)cc[nH]c3=O)nc12 | 110 | 96 | 100 | 92.8 | 102 | 100
49 | O=C(CCCCCCNC(=O)c1cnc(N(c2ccccc2)c2ccccc2)nc1)NO [Rocilinostat (ACY-1215)] | 104 | 104 | 110 | 96.5 | 98.5 | 92.2
